This note sets out measurements from PubChem BioAssay (NCI).

The panel holds about 83,000 compounds, 20% with a hit somewhere; the sample as a whole holds those more often.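 Note: values are percent growth. 100 is the growth of untreated cells, values between 100 and 0 indicate rising inhibition; between -100 and 0 indicates cell death.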 A number with no mark means an inactive call. Activity calls are given as the source filed them. Rule for the calls: active = growth percent below 10; inactive = the rest.

The test system of this assay is SK-MEL-28 melanoma. The assay is described as follows: NCI-60 one-dose screen, 48 h (100 = growth as untreated, 0 = no growth, -100 = all killed). The note with it: 10 µM unless noted.
Consider `C[C@H]1[C@@H]2[C@H]3CC[C@@H]4[C@@]5(C)Cc6c([nH]c7ccccc67)C(C)(C)[C@@H]5CC[C@@]4(C)[C@]3(C)CC[C@]23CO[C@]1(C)[C@@H](C(=O)/C=C/c1ccccn1)C3`, for which the growth was 97.4%.

For `CCCC1CCCCN1C(=O)OCC(C)C` (stereo not given), the growth is 113%.

For the compound `N#CC1C(=N)Cc2ccccc2-c2ccccc21` (stereo not given), the growth was 58.3%. With `Cc1cc(C)nc(NC(N)=NCCc2ccccc2)n1`, the growth was 33.8%. As to `N=c1c(S(=O)(=O)c2ccccc2)cc2c(=O)n3ccccc3nc2n1C1CCCC1`, the growth is 102%. With `CCOc1ccc(NC(=O)c2ccccc2-c2ccccc2C(=O)O)cc1`, the growth was 109%. Turning to `CCCCC[C@H]1C/C=C2/C(=O)C=C[C@@H]2C/C=C\CCCC(=O)O[C@@H](CCCCC)C/C=C2/C(=O)C=C[C@@H]2C/C=C\CCCC(=O)O1`, the growth was -81.9% (active). Consider `CC(C)=CCC/C(C)=C/CC/C(C)=C/CC/C(C)=C/CSC[C@H](NC(=O)CCCCCN1CCN(C)CC1)C(=O)NC1CCCCC1`, for which the growth was 5.53% (active).

Regarding `O=C(/C=C/c1ccc2ccccc2c1)Nc1ncc(Cc2ccccc2)s1`, the growth was 85%. The value for `C=C(C)[C@@H]1CC[C@]2(C(=O)O)CC[C@]3(C)[C@H](CC[C@@H]4[C@@]5(C)C/C(=C/c6ccc(OC)cc6)C(=O)C(C)(C)[C@@H]5CC[C@]43C)[C@@H]12` was 41.3%; that for `COc1ccc2c(c1)c(-c1nc(-c3cn(C)c4ncccc34)cs1)cn2CCCN1CCCCC1` was -77.5% (active); that for `C#CCC(C)(O)/C=C/C1=C(C)CCCC1(C)C` (stereo not given) was 101%.

For the compound `C=C(C)[C@@H]1CC[C@]2(C=NCCCNCCCCNCCCN)CC[C@]3(C)[C@H](CC[C@@H]4[C@@]5(C)CCCNC(C)(C)[C@@H]5CC[C@]43C)[C@@H]12`, the growth was 111%. For `Nc1ccc(Br)cn1` the value was 107%; for `COc1ccc(C2CC(=O)c3c(nc4ccc(Cl)cc4c3N)C2)cc1` (stereo not given), 98.4%.

For `COc1cc2c(cc1-c1c(C)noc1C)ncc1nc(C3CCC(F)(F)CC3)n([C@@H](C)COC(F)F)c12`, the growth is 47.3%. Consider `CC1(n2nnnc2N2CCCN(c3ncccc3N)CC2)CCC1`, for which the growth was 100%. Take `O=C(O[C@@H]1Cc2c(O)cc(O)cc2O[C@@H]1c1cc(O)c(O)c(O)c1)c1cc(O)c2c(c1)OCO2`: the growth is 101%. With `COc1cc(-c2nc(-c3ccccc3)c(-c3ccccc3)[nH]2)cc(OC)c1O`, the growth is -4.06% (active).

Take `C=C(C)[C@@H]1CC[C@]2(C(=O)O)CC[C@]3(C)[C@H](CC[C@@H]4[C@@]5(C)C/C(=C/c6cccc(I)c6)C(=O)C(C)(C)[C@@H]5CC[C@]43C)[C@@H]12`: the growth is 75.4%. Regarding `NC1=NN=C2N(N)C(=O)c3cnn(-c4ccccc4)c3N2c2nc(-c3ccccc3)cc(-c3ccccc3)c21`, the growth is 118%. As to `CCSc1ncnc2c1ncn2C1OC(CO)C(O)C1O` (stereo not given), the growth was 83.1%. Consider `COc1ccc(-c2nc3ccccn3c2-c2nc3ccc(Cl)cc3[nH]2)cc1`, for which the growth was 101%.

In the case of `CC(=O)OC[C@]12CC[C@@H](/C(C)=N/O)[C@@H]1[C@H]1CC[C@@H]3[C@@]4(C)CCCNC(C)(C)[C@@H]4CC[C@@]3(C)[C@]1(C)CC2`, the growth is 86%. `OCC12CCCC(CO)(COC1)C2O` (stereo not given): the growth was 107%. In the case of `Cc1ccc(N(CC(=O)Nc2ccc(S(=O)(=O)N3CCC(N4CCCC4)CC3)cc2)S(=O)(=O)c2ccc(Cl)cc2)cc1`, the growth is -68.3% (active). With `Brc1ccc(Cn2nnnc2-c2ccn(-c3ccccc3)n2)cc1`, the growth is 95.3%. For the compound `COC(=O)c1cc(=O)nc(N/N=C/c2ccc(C)cc2)s1`, the growth is 104%.

Turning to `Cc1ccc2oc(=O)cc(-c3sc(N4CCCCC4)nc3-c3ccccc3)c2c1`, the growth is 103%. For the compound `CC1(C)CC[C@]2(C(=O)Nc3ccccn3)CC[C@]3(C)C(=CC[C@@H]4[C@@]5(C)C/C(=C/c6ccncc6)C(=O)C(C)(C)[C@@H]5CC[C@]43C)[C@@H]2C1`, the growth was 37.5%. `COc1ccc(OCC(CO)N2CCN(c3ccccc3)CC2)cc1` (stereo not given): the growth is 103%. `Clc1ccc2[nH]cc(-c3nc(-c4c[nH]c5ncccc45)cs3)c2c1`: the growth was 85.9%.

With `C=C(C)[C@@H]1CC[C@]2(CN)CC[C@]3(C)[C@H](CC[C@@H]4[C@@]5(C)CCC(=O)NC(C)(C)[C@@H]5CC[C@]43C)[C@@H]12`, the growth is 89.2%. `C/C(=N\Nc1ccc2ccccc2n1)c1ccccn1`: the growth is 30.2%. Take `C[N+](C)(CCCCCC[N+](C)(C)C1c2ccccc2-c2ccccc21)C1c2ccccc2-c2ccccc21`: the growth is 111%.
